Measurements taken from PubChem BioAssay (NCI).
The panel holds about 83,000 compounds, 20% with a hit somewhere; the sample as a whole holds those more often.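 Cell lines were cultured in 96-well plates, exposed to a single compound concentration, and assessed for percent growth 48 hours later.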 A number with no mark means an inactive call. The source made the active and inactive calls. The calls were made as follows: active = growth percent below 10; inactive = the rest.

Tested on: SK-MEL-2 melanoma
Assay: NCI-60 one-dose screen, 48 h (100 = growth as untreated, 0 = no growth, -100 = all killed)
Details: 10 µM

| SMILES | growth |
| --- | --- |
| CSc1cc(SC)ncn1 | 100% |
| CCOC(=O)CNC(=O)CCCCSc1ncnc2nc[nH]c12 | 97.6% |
| COc1ccc(OC)c(/C=C/c2nc(SCc3ccccc3)n(-c3ccc(Cl)cc3)n2)c1 | 69.2% |
| c1ccc(C(NC2CC3CCC2C3)c2ccccc2)cc1 (stereo not drawn) | 89.6% |
| CN1CCC2(CC1)NC(=O)c1c(c3ccc(Cl)c(Cl)c3n1C)C2C#N (stereo not drawn) | 99.6% |
| O=[N+]([O-])c1cccc(N=Cc2ccc3c(c2)OCO3)c1 | 98.1% |
| Nc1cc2c(cc1Cl)-c1ccc([N+](=O)[O-])cc1/C2=N\O | 106% |
| COc1ccc(OC)c2c1C(=O)CC2C (stereo not drawn) | 121% |
| N#CSCC1CC(O)(c2ccccc2)CC(c2ccc(Cl)cc2)O1 (stereo not drawn) | 40.5% |
| CCOC(=O)C1CCc2c(ccc3ccccc23)N1CCC#N (stereo not drawn) | 134% |
| Fc1ccc(-c2nnc(-c3c(-c4ccc(F)cc4)nc4ccccn34)o2)cc1 | 120% |
| O=C1/C(=C/c2ccc(Cl)cc2)SC(=Nc2ccc(Cl)cc2)N1Cc1nc2ccccc2[nH]1 | 88.4% |
| CO/N=C(/C(=O)NC1C(=O)N2C(C(=O)O)=C(COC(N)=O)CSC12)c1ccco1 (stereo not drawn) | 100% |
| COc1ccc(C2CC(c3ccc(N(C)C)cc3)=NN2c2ccc(S(N)(=O)=O)cc2)cc1 (stereo not drawn) | 79.7% |
| CN(C)CCNC(=O)c1cccn2c(=O)c3cc4ccccc4cc3nc12 | -65.9% (active) |
| Oc1[nH]c2ccc(Cl)cc2c1/C=c1/ccc2c(c1)N=C(c1cccs1)N=2 | 73.5% |
| Nc1ccc2c(c1)Cc1cc(N)c(Br)cc1-2 | 116% |
| Cc1ccc(Nc2nnc(-c3cc(-c4ccncc4)n(-c4ccccc4)n3)s2)cc1 | 92.4% |
| O=C(N/N=C\c1cc(Cl)ccc1[N+](=O)[O-])c1ccco1 | 117% |
| COc1ccc2c(c1)sc1nc(-c3ccccc3)c(-c3ccsc3)n12 | 5.47% (active) |

| SMILES | growth |
| --- | --- |
| O=C(N/N=C/c1ccccc1O)C(O)(c1ccccc1)c1ccccc1 | 107% |
| CCCCCCCCCCCCC1C/C=C\CCCC(=O)O1 (stereo not drawn) | 111% |
| O=C(Nc1cccc(Br)c1)c1cc(=O)[nH]c2ccccc12 | 56.6% |
| CC(C)=CCc1ccc(O)c(=O)cc1C(C)C | 17.2% |
| Cc1occc1-c1nnc(SCC(=O)c2ccc(NC(=O)CC(C)C)cc2)o1 | 90.8% |
| CC(C)=NNc1ncnc2c1ncn2C1OC(CO)C(O)C1O (stereo not drawn) | 41.4% |
| CCCCCCCCCCCCCC[n+]1ccc(C(N)=O)cc1 | -32.4% (active) |
| COc1ccc(Cl)cc1C(=O)Nc1nc2ccc(Cl)cc2s1 | 104% |
| O=C(CSSCC(=O)c1ccc(Cl)cc1)c1ccc(Cl)cc1 | 79.5% |
| O=[P@@]1(c2ccccc2)O[C@H](COCc2ccccc2)[C@@H](OCc2ccccc2)[C@H](OCc2ccccc2)[C@H]1O | 67.2% |
| Nc1ncn([C@@H]2O[C@H](CO)[C@@H](O)[C@H]2O)c(=O)n1 | -21.5% (active) |
| CCCCOC(=O)Oc1ccc(C(=O)Oc2ccc(OCC)cc2)cc1 | 112% |
| O=C1c2ccc3c4c(ccc(c24)C(=O)N1CCNCc1ccccc1)C(=O)N(CCNCc1ccccc1)C3=O | 119% |
| CCn1cc(C(=O)O)c(=O)c2cnc(N3CCCC3)nc21 | 97.7% |
| Cc1ccc(-c2nc(/C=C3/C(=O)N(C)c4ccc(F)cc43)c3ccccn23)cc1 | 115% |
| COc1ccc(OC)c(/C=C/c2nc(SC)n(-c3ccc(Cl)cc3)n2)c1 | 88.5% |
| COc1cccc(-c2cc(-c3cccc(NS(C)(=O)=O)c3)nc(N)c2C#N)c1O | 69% |
| CC1CN(Cc2ccccc2)C(=O)NC1=O (stereo not drawn) | 102% |
| Cc1cn(C2CCCCO2)c(=O)nc1NO (stereo not drawn) | 120% |

Tested on: EKVX NSCLC
Assay: as above
Details: 10 µM

| SMILES | growth |
| --- | --- |
| CSc1cc(SC)ncn1 | 107% |
| CCOC(=O)CNC(=O)CCCCSc1ncnc2nc[nH]c12 | 108% |
| COc1ccc(OC)c(/C=C/c2nc(SCc3ccccc3)n(-c3ccc(Cl)cc3)n2)c1 | 74.3% |
| c1ccc(C(NC2CC3CCC2C3)c2ccccc2)cc1 (stereo not drawn) | 96.8% |
| CN1CCC2(CC1)NC(=O)c1c(c3ccc(Cl)c(Cl)c3n1C)C2C#N (stereo not drawn) | 89% |
| O=[N+]([O-])c1cccc(N=Cc2ccc3c(c2)OCO3)c1 | 104% |
| Nc1cc2c(cc1Cl)-c1ccc([N+](=O)[O-])cc1/C2=N\O | 66% |
| COc1ccc(OC)c2c1C(=O)CC2C (stereo not drawn) | 98.7% |
| N#CSCC1CC(O)(c2ccccc2)CC(c2ccc(Cl)cc2)O1 (stereo not drawn) | 54% |
| CCOC(=O)C1CCc2c(ccc3ccccc23)N1CCC#N (stereo not drawn) | 92.8% |
| Fc1ccc(-c2nnc(-c3c(-c4ccc(F)cc4)nc4ccccn34)o2)cc1 | 95.3% |
| O=C1/C(=C/c2ccc(Cl)cc2)SC(=Nc2ccc(Cl)cc2)N1Cc1nc2ccccc2[nH]1 | 64.5% |
| CO/N=C(/C(=O)NC1C(=O)N2C(C(=O)O)=C(COC(N)=O)CSC12)c1ccco1 (stereo not drawn) | 99.4% |
| COc1ccc(C2CC(c3ccc(N(C)C)cc3)=NN2c2ccc(S(N)(=O)=O)cc2)cc1 (stereo not drawn) | 28.4% |
| CN(C)CCNC(=O)c1cccn2c(=O)c3cc4ccccc4cc3nc12 | 16.1% |
| Oc1[nH]c2ccc(Cl)cc2c1/C=c1/ccc2c(c1)N=C(c1cccs1)N=2 | 66.3% |
| Nc1ccc2c(c1)Cc1cc(N)c(Br)cc1-2 | 46.8% |
| Cc1ccc(Nc2nnc(-c3cc(-c4ccncc4)n(-c4ccccc4)n3)s2)cc1 | 97.7% |
| O=C(N/N=C\c1cc(Cl)ccc1[N+](=O)[O-])c1ccco1 | 106% |
| COc1ccc2c(c1)sc1nc(-c3ccccc3)c(-c3ccsc3)n12 | 40.8% |

| SMILES | growth |
| --- | --- |
| O=C(N/N=C/c1ccccc1O)C(O)(c1ccccc1)c1ccccc1 | 20% |
| CCCCCCCCCCCCC1C/C=C\CCCC(=O)O1 (stereo not drawn) | 94% |
| O=C(Nc1cccc(Br)c1)c1cc(=O)[nH]c2ccccc12 | 87.1% |
| CC(C)=CCc1ccc(O)c(=O)cc1C(C)C | 13.8% |
| Cc1occc1-c1nnc(SCC(=O)c2ccc(NC(=O)CC(C)C)cc2)o1 | 103% |
| CC(C)=NNc1ncnc2c1ncn2C1OC(CO)C(O)C1O (stereo not drawn) | 43.7% |
| CCCCCCCCCCCCCC[n+]1ccc(C(N)=O)cc1 | 1.08% (active) |
| COc1ccc(Cl)cc1C(=O)Nc1nc2ccc(Cl)cc2s1 | 76.2% |
| O=C(CSSCC(=O)c1ccc(Cl)cc1)c1ccc(Cl)cc1 | 91.4% |
| O=[P@@]1(c2ccccc2)O[C@H](COCc2ccccc2)[C@@H](OCc2ccccc2)[C@H](OCc2ccccc2)[C@H]1O | 70.7% |
| Nc1ncn([C@@H]2O[C@H](CO)[C@@H](O)[C@H]2O)c(=O)n1 | 107% |
| CCCCOC(=O)Oc1ccc(C(=O)Oc2ccc(OCC)cc2)cc1 | 98% |
| O=C1c2ccc3c4c(ccc(c24)C(=O)N1CCNCc1ccccc1)C(=O)N(CCNCc1ccccc1)C3=O | -65.6% (active) |
| CCn1cc(C(=O)O)c(=O)c2cnc(N3CCCC3)nc21 | 93.7% |
| Cc1ccc(-c2nc(/C=C3/C(=O)N(C)c4ccc(F)cc43)c3ccccn23)cc1 | 98.1% |
| COc1ccc(OC)c(/C=C/c2nc(SC)n(-c3ccc(Cl)cc3)n2)c1 | 61.4% |
| COc1cccc(-c2cc(-c3cccc(NS(C)(=O)=O)c3)nc(N)c2C#N)c1O | 32.6% |
| CC1CN(Cc2ccccc2)C(=O)NC1=O (stereo not drawn) | 121% |
| Cc1cn(C2CCCCO2)c(=O)nc1NO (stereo not drawn) | 92.9% |
